A selection: hits, their analogues and other compounds. The true share with any hit is near 2.2%.
ANO1 activ – mouse TMEM16A channel activation, primary screen. Q8BHY3. HEK293 TMEM16A/YFP-H148Q/I152L, iodide quench fluorescence; active compounds read low. B-score at 10 µM. 340,000 tested, 0.3% active. AID 623877;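 active means fluorescence-ratio B-score plate-corrected deviation score at least 3 library SD below zero, with starting fluorescence score within 5 deviations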;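 further: channel opened by trigger with iodide after compound preincubation; score built on the fluorescence ratio of max minus min over baseline; more negative score means more quench and so TMEM16A activation or potentiation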
GRK2 aptamer HTS – blocks RNA aptamer binding to human GRK2. P25098. bead flow cytometry, FAM-aptamer displacement from GRK2. inhibition of aptamer binding, % at 10 µM. 330,000 tested, 0.59% active;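 active means inhibition of aptamer binding above 40%, roughly 3 SD of noise, on plates passing a quality check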;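 further: median bead fluorescence of bound FAM aptamer so fluorescent compounds give negative values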
TLR4 MyD88 comp – blocks binding of human TLR4 to MyD88; O00206+Q99836; HeLa CL3-4 TLR4/MyD88 BLA complementation, FRET ratio; inhibition, % at 8.4 µM; 200,000 tested, 0.18% active; in the data active means inhibition above about 25%;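 further: 0% = vehicle and 100% = reference inhibitor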
NOD2-RIPK2 inh – NOD2-RIPK2 protein interaction inhibition; O43353; CHO BLA complementation NOD2-RIPK2, CCF4 ratio; inhibition, % at 4.98 µM; 360,000 tested, 0.38% active; in the data active means inhibition above about 21%;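 further: 0% = vehicle only and 100% = reference blocker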
TMEM16A inh – mouse TMEM16A channel inhibition, primary screen | Q8BHY3 | HEK293 TMEM16A/YFP iodide influx fluorescence, ionomycin | normalized B-score (activity score, 25-100; higher = stronger inhibition) at 10 µM | 310,000 tested, 1.2% active | AID 588511;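 active means ratio plate-corrected score three or more library SD toward inhibition, starting fluorescence score within five deviations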;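 further: score derived from kinetic fluorescence span divided by baseline fluorescence per well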
TLR9-MyD88 block – blocks human TLR9 binding to MyD88 | Q9NR96+Q99836 | CHO BLA complementation TLR9-MyD88, CCF4 FRET ratio | inhibition, % at 4.98 µM | 340,000 tested, 0.21% active | AID 504734;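 active means inhibition above the mean over all tested compounds plus 3 SD, cut at about 21% in these data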;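 further: 0% = DMSO only wells and 100% = clavulanate BLA inhibitor control wells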
Target sequence (Q99836 whole entry, looked up): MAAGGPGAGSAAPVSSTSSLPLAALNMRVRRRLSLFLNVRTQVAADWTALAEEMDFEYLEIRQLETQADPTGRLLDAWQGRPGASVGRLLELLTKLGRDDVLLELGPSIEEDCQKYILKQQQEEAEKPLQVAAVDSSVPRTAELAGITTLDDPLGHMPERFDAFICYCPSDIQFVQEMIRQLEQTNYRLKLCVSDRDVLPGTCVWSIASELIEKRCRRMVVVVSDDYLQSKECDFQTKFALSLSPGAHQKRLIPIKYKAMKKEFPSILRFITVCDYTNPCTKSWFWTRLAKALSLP
Target sequence (Q9NR96 whole entry, looked up): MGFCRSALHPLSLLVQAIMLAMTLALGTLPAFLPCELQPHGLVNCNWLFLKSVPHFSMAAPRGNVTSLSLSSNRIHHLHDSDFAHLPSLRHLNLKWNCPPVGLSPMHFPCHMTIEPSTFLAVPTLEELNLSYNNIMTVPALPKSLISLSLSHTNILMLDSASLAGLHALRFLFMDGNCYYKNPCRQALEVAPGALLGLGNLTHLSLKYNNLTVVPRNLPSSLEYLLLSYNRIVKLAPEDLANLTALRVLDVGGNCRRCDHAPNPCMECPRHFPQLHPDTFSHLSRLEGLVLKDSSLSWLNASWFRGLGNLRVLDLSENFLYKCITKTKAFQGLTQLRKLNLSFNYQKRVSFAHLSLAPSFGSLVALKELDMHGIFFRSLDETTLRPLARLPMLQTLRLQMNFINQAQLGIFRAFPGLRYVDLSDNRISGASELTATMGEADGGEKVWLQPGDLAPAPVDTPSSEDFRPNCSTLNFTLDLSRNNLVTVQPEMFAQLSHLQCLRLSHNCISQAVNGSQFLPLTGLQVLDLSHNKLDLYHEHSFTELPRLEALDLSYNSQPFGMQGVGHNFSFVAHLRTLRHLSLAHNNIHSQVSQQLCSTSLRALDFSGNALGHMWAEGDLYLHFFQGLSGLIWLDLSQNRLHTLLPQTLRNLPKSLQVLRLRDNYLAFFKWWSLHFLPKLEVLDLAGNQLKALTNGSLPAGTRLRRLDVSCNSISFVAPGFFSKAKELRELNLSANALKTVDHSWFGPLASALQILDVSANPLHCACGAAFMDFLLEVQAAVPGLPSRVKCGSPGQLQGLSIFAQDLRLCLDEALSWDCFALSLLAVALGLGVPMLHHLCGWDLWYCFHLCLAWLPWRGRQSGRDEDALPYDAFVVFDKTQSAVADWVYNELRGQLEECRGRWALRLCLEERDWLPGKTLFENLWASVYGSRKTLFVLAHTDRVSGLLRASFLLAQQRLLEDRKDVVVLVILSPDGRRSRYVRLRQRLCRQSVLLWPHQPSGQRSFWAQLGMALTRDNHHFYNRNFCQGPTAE
TLR4 MyD88 cnf – TLR4-MyD88 interaction inhibition confirmed; shares compounds with TLR4 MyD88 comp; HeLa CL3-4 BLA complementation, CCF4 FRET ratio; inhibition, % at 8.4 µM; 350 tested, 50% active;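 active means mean inhibition across three repeat runs above about 25% carried over from the earlier screen, limit read from the data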;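 further: plate controls were DMSO only for no effect and clavulanic acid blocking BLA at full dose for full effect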
BLA inhibitor ct – beta-lactamase inhibition flagged in TLR4-MyD88 counter-screen; 350 tested, 63% active; inhibition, % at 8.4 µM; shares compounds with TLR4 MyD88 comp; HeLa BLA reporter, CCF4 FRET ratio;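 active means mean inhibition over three repeats above about 26% taken from the earlier screen, limit read from the data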;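 further: HeLa cells stably expressing beta-lactamase reporter as counterscreen for TLR4-MyD88 inhibitors; 0% = DMSO and 100% = clavulanic acid full inhibition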
TLR9-MyD88 cf – TLR9-MyD88 interaction inhibition, confirmation; shares compounds with TLR9-MyD88 block; CHO TLR9/MyD88 BLA complementation, CCF4 FRET ratio; inhibition, % at 4.98 µM; 680 tested, 51% active; AID 540250;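 active means mean inhibition across three repeats above about 21% taken from the earlier screen, limit read from the data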;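 further: blue over green emission ratio reports constitutive TLR9 MyD88 association via BLA complementation; 0% = DMSO vehicle wells and 100% = clavulanate BLA inhibitor wells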
BLA counter-1 – counter-screen for TLR9-MyD88 inhibitors: non-selective beta-lactamase inhibitors; 680 tested, 7% active; CHO-BLA cells, CCF4 FRET ratio, BLA reporter; inhibition, % at 4.98 µM; shares compounds with TLR9-MyD88 block;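 active means mean inhibition above a 50% cutoff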;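 further: counterscreen of TLR9-MyD88 hits on CMV-driven BLA in CHO-K1 cells; 0% = DMSO alone and 100% = clavulanate blocking BLA; higher means less blue over green ratio so more BLA blockade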
TLR9 CHO cytotox – counter-screen for TLR9-MyD88 inhibitors: cytotoxicity in CHO cells; shares compounds with TLR9-MyD88 block; AID 588336; 680 tested, 39% active; luminescence; inhibition, % at 4.98 µM; in the data active means inhibition above about 11%
TMEM16A reconf – reconfirmed blocker of mouse TMEM16A calcium-activated chloride channel; shares compounds with TMEM16A inh; HEK293 TMEM16A/YFP-H148Q, iodide quench fluorescence; ionomycin added to raise cell calcium; inhibition, % at 10 µM; 2,300 tested, 39% active; AID 652189;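 active means mean duplicate percent inhibition, scaled so buffer wells are 0 and the reference blocker 100, over three buffer SD above buffer mean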
HEK293 Ca mobil – alters calcium mobilization in TMEM16A HEK293 cells, counter-screen; shares compounds with TMEM16A inh; TMEM16A/YFP HEK293, Fluo4 calcium mobilization; calcium response (% of ionomycin), % at 10 µM; 2,300 tested, 2% active; AID 652231;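 active means duplicate-averaged calcium signal over 20% of the ionomycin maximum, relative to buffer baseline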;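 further: each well's signal is peak minus trough fluorescence divided by its pre-addition baseline; 0% = buffer wells and 100% = ionomycin wells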
Parental YFP cnt – acts in parental YFP-HEK293 cells lacking TMEM16A, counter-screen; shares compounds with TMEM16A inh; 2,300 tested, under 10 active; YFP ratio F(max-min)/F0 at 10 µM; iodide YFP quench, ionomycin;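 active means yellow fluorescent protein signal ratio exceeding the buffer control mean by over 5 SD of those controls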;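 further: ratio is mean of duplicate wells from kinetic YFP trace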
ClC-1 rat inh – blocks the rat ClC-1 voltage-dependent chloride channel; shares compounds with TMEM16A inh; CHO ClC-1-YFP, iodide influx fluorescence quench; iodide control reads 0, buffer control 100; ratio percent, % at 10 µM; 2,300 tested, under 10 active; AID 652236;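 active means duplicate-mean ratio percent above the mean of iodide-only control wells, which defines zero, plus 5 of their SD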;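 further: higher percent means stronger block of ClC-1 iodide influx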
NOD2 RIPK2 conf – NOD2-RIPK2 interaction inhibition confirmed; inhibition, % at 4.98 µM; CHO cells, NOD2-RIPK2 BLA complementation, CCF4 FRET; AID 624370; 1,200 tested, 70% active; shares compounds with NOD2-RIPK2 inh;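 active means mean inhibition across replicates above a set limit taken from the earlier primary screen, cut at about 21% in these data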;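 further: 0% = DMSO-only wells and the high end = clavulanate BLA-blocked wells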
BLA counter-2 – NOD2-RIPK2 counterscreen BLA reporter activity | shares compounds with NOD2-RIPK2 inh | CHO BLA reporter, CCF4 FRET ratio | inhibition, % at 4.98 µM | 1,200 tested, 57% active | AID 624371;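 active means mean inhibition above the low-control mean inhibition plus three low-control SD, cut at about 11% in these data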;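 further: 0% = DMSO only wells and 100% = clavulanate high control wells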
An asterisk follows results filed as active; i = inactive; · = no result shown.

SMILES | ANO1 activ | GRK2 aptamer HTS | TLR4 MyD88 comp | NOD2-RIPK2 inh | TMEM16A inh | TLR9-MyD88 block | TLR4 MyD88 cnf | BLA inhibitor ct | TLR9-MyD88 cf | BLA counter-1 | TLR9 CHO cytotox | others
COc1ccc(N/C=C2\CCOC2=O)cc1 | i | 9 | 26* | -10 | i | 0 | 12 | -1 | · | · | ·
COc1ccccc1-c1nnc(NC(=O)C(C)C)s1 | i | 0 | 27* | -9 | i | 3 | -9 | 5 | · | · | ·
CCOC(=O)c1ccc(NC(=O)Cn2ncc(Cl)c(Cl)c2=O)cc1 | i | 5 | 27* | 52* | i | 27* | 37* | 11 | 24* | 15 | 99* | NOD2 RIPK2 conf=65*;BLA counter-2=14*
COc1cc(CCC(=O)Nc2ccc(Br)c(C(F)(F)F)c2)cc(OC)c1OC | i | 0 | -2 | 1 | i | -1 | · | · | · | · | ·
C[C@@H]1CN([C@@H](C)CO)C(=O)CCCn2nncc2CO[C@@H]1CN(C)S(=O)(=O)c1ccc(Oc2ccccc2)nc1 | · | · | · | -6 | · | -19 | · | · | · | · | ·
O=C(COC(=O)c1c2c(nc3ccccc13)/C(=C/c1ccco1)CC2)NC1CCCC1 | i | · | 45* | 2 | · | 19 | 45* | 69* | · | · | ·
CC(C)CNC(=O)COC(=O)c1c2c(nc3ccccc13)/C(=C/c1cccs1)CC2 | i | 0 | 45* | 38* | i | 32* | 43* | 71* | 41* | 49 | 9 | NOD2 RIPK2 conf=65*;BLA counter-2=73*
CCOC(=O)Cc1csc(NC(=O)Cc2ccccc2)n1 | i | 1 | -6 | -9 | i | 3 | · | · | · | · | ·
COc1ccc(Cn2cc3c(-c4ccc(F)cc4)nnc-3c3cc(OC)c(OC)cc32)cc1 | i | 0 | 28* | 63* | i | 50* | 25* | 41* | 31* | 35 | -1 | NOD2 RIPK2 conf=66*;BLA counter-2=72*
COc1ccc(OC)c2sc(N(CCN(C)C)C(=O)c3cc(Cl)sc3Cl)nc12 | i | 0 | -6 | -14 | i | -3 | · | · | · | · | ·
O=C(Nc1ccccc1SC(=O)c1ccccc1)c1ccccc1 | · | · | · | -8 | · | -9 | · | · | · | · | ·
CN(C)CCCN1C(=O)c2cccc3c([N+](=O)[O-])ccc(c23)C1=O | i | 0 | 86* | 82* | i | 70* | 86* | 109* | 55* | 72* | 95* | NOD2 RIPK2 conf=90*;BLA counter-2=77*
CC(C)(C)CC(=O)Nc1nnc(C(F)(F)F)s1 | i | 0 | 2 | 0 | i | 0 | · | · | · | · | ·
O=C(CS(=O)(=O)c1ccccc1)N1CCc2ccccc21 | i | 0 | 5 | 4 | i | -12 | · | · | · | · | ·
Nc1c(C(=O)Nc2nc3ccccc3s2)sc2nc(-c3cccs3)ccc12 | i | 0 | 65* | -8 | i | 25* | 48* | 77* | 48* | 48 | 42* | TMEM16A reconf=i;HEK293 Ca mobil=i;Parental YFP cnt=-0.62;ClC-1 rat inh=20
CCCCCn1nc(-c2ccccc2)c2nc3ccccc3nc21 | i | 15 | 44* | 9 | i | -4 | 52* | 63* | · | · | ·
C#CCNC(=O)C[C@@H]1C[C@@]2(C(=O)OCC)CCCC=C2N(CCCCCCCC)C1=O | · | · | · | 2 | · | · | · | · | · | · | ·
CC/C(=N\Nc1ccc([N+](=O)[O-])cc1)c1ccccc1 | i | 0 | 31* | 27* | i | 22* | 18 | 35* | 12 | 15 | 1 | NOD2 RIPK2 conf=38*;BLA counter-2=40*
OC(c1ccccc1)c1ncc(-c2cccc(OCc3ccccc3)c2)[nH]1 (stereo unspecified) | · | · | · | -1 | · | · | · | · | · | · | ·
O=C(N/N=C/c1ccc(OC(=O)c2ccc([N+](=O)[O-])cc2)cc1)c1cccnc1 | i | 0 | · | -11 | i | -4 | · | · | · | · | ·
C/C(=N\NC(=O)Cc1ccc(Cl)cc1)c1ccccc1O | i | 0 | · | 5 | i | -2 | · | · | · | · | ·
COC(=O)C[C@H]1CC[C@@H](NC(=O)Nc2c(C)noc2C)[C@@H](CO)O1 | · | · | · | -2 | · | · | · | · | · | · | ·
O=C(Nc1nc(-c2ccccc2)cs1)c1ccccc1NS(=O)(=O)c1ccc(F)cc1 | i | 2 | 26* | 3 | 100* | 5 | 3 | 4 | · | · | · | TMEM16A reconf=78%*;HEK293 Ca mobil=i;Parental YFP cnt=-1.2;ClC-1 rat inh=-32
CCOc1ccc(/C=C/[N+](=O)[O-])c2ccccc12 | i | 1 | 27* | 58* | i | 14 | 22 | -24 | · | · | · | NOD2 RIPK2 conf=91*;BLA counter-2=7
Cc1cccc(/N=C/c2sc3ccccc3c2O)n1 | i | 0 | · | -6 | i | -1 | · | · | · | · | · | TMEM16A reconf=i;HEK293 Ca mobil=i;Parental YFP cnt=-1.3;ClC-1 rat inh=-8

Screening data from PubChem.
